Here are results for 39 compounds from PubChem BioAssay (NCATS).

For some assays here: Results with a measured potency or affinity are listed apart. The source made the active and inactive calls. How the calls were made is not given here.
Wherever efficacy is given: 0% is about no effect.

For one assay the following is noted: Ebola virus entry assay, green fluorescence channel.
`O=c1[nH]cnc2[nH]ncc12`: the efficacy is -34% (inactive).

Turning to `O=C(C1CCCCC1)N1CC(=O)N2CCCc3ccccc3C2C1` (stereo unspecified), the efficacy was 76.1% (inactive).

Consider `N[C@@H](CCC(=O)N[C@@H](CS)C(=O)NCC(=O)O)C(=O)O`, for which the efficacy is -20.9% (inactive).

As to `Cc1c(C)c2c(c(C)c1O)CCC(C)(COc1ccc(CC3SC(=O)NC3=O)cc1)O2` (stereo unspecified), the efficacy is 35.5% (inactive).

Consider `CCN(CCO)CCn1c(Cc2ccccc2)nc2c1c(=O)n(C)c(=O)n2C`, for which the efficacy was 27.5% (inactive).

For `Cc1cc(CC(=O)O)c(C)n1-c1ccc(Cl)cc1`, the efficacy was 41.9% (inactive).

On to `COC(=O)N/N=C/c1c[n+]([O-])c2ccccc2[n+]1[O-]`, for which the efficacy is 35% (inactive).

As for `CC[N+](CC)(CC)CCOc1cccc(OCC[N+](CC)(CC)CC)c1OCC[N+](CC)(CC)CC`, the efficacy is 15.9% (inactive).

For the compound `CC(C)c1cccc(C(C)C)c1O`, the efficacy is -18.5% (inactive).

The conditions of the next assay: Ebola virus entry assay, blue channel fluorescence.
`CN1CC[C@]23c4c5ccc(O)c4O[C@H]2[C@@H](O)CC[C@H]3[C@H]1C5`: the compound was classed as inactive.

On to `c1ccc(CN2CCNCC2)cc1`, for which the compound was classed as inactive.

As for `COCCOC(=O)C1=C(C)NC(C)=C(C(=O)OC(C)C)C1c1cccc([N+](=O)[O-])c1` (stereo unspecified), the compound was called inactive.

Take `O=C(Nc1ccc(Br)cc1)c1cc(Br)cc(Br)c1O`: the call was inactive.

`COc1cccc([C@@]2(O)CCCC[C@@H]2CN(C)C)c1`: the compound was classed as inactive.

Consider `O=C(NCC(O)CO)c1c(I)c(C(=O)NCC(O)CO)c(I)c(N(CCO)C(=O)CO)c1I` (stereo unspecified), for which the outcome was inactive.

Turning to `COc1ccc2c3c1O[C@H]1[C@H](O)CC[C@H]4[C@@H](C2)N(C)CC[C@@]341`, the outcome was inactive.

On to `Cc1cc2nc3c(=O)[nH]c(=O)nc-3n(C[C@H](O)[C@H](O)[C@H](O)CO)c2cc1C`, for which the compound was called inactive.

On to `C[N+]1(CCF)[C@@H]2CC[C@H]1CC(OC(=O)C(O)(c1ccccc1)c1ccccc1)C2` (stereo partly specified), for which the result was inactive.

Consider `CCCCCCCCCC(=O)O[C@H]1CC[C@H]2[C@@H]3CCC4=CC(=O)CC[C@@H]4[C@H]3CC[C@]12C`, for which the compound was called inactive.

Turning to `CC(C)NCC(O)c1cc(O)cc(O)c1` (stereo unspecified), the result was inactive.

Take `CCOP(=S)(OCC)Oc1ccc2c(C)c(Cl)c(=O)oc2c1`: the result was inactive.

Consider `COc1cc(CCN)cc(OC)c1OC`, for which the compound was called inactive.

Regarding `Cc1cc(C(C#N)c2ccc(Cl)cc2)c(Cl)cc1NC(=O)c1cc(I)cc(I)c1O` (stereo unspecified), the call was inactive.

For `CC1(C)C(C=C(Cl)Cl)C1C(=O)OC(C#N)c1cccc(Oc2ccccc2)c1` (stereo unspecified), the result was inactive.

Usually AC50 stands for the midpoint of the concentration-response curve, whichever way the signal moves. As for `O=C(CCCN1CCC2(CC1)C(=O)NCN2c1ccccc1)c1ccc(F)cc1`, the AC50 was 1780 nM (active).

`C[C@]12CCC(=O)C=C1CC[C@@H]1[C@@H]2CC[C@@]2(C)[C@H]1CC[C@]2(C)O`: the result was inactive.

With `CN1Cc2cc(C(=O)N3CCC(C4CCNCC4)CC3)ccc2NC(CC(=O)O)C1=O` (stereo unspecified), the result was inactive.

For `CN1C(C(=O)Nc2ccccn2)=C(O)c2sccc2S1(=O)=O`, the compound was called inactive.

Turning to `O=C(N/N=C/c1ccccc1O)c1ccncc1`, the call was inactive.

`COP(=S)(OC)Oc1cc(Cl)c(Cl)cc1Cl`: the outcome was inactive.

With `CC(=O)OCC(=O)[C@@]1(OC(C)=O)[C@@H](C)C[C@H]2[C@@H]3C[C@H](F)C4=CC(=O)C=C[C@]4(C)[C@@]3(F)[C@@H](O)C[C@@]21C`, the compound was called inactive.

As to `CC(=O)O[C@]1(C(C)=O)CC[C@H]2[C@@H]3C[C@H](C)C4=CC(=O)CC[C@]4(C)[C@H]3CC[C@@]21C`, the call was inactive.

`CCOc1ccccc1OCC1CNCCO1` (stereo unspecified): the call was inactive.

As for `O=c1[nH]cnc2[nH]ncc12`, the call was inactive.

Turning to `O=C(C1CCCCC1)N1CC(=O)N2CCCc3ccccc3C2C1` (stereo unspecified), the compound was called inactive.

In the case of `N[C@@H](CCC(=O)N[C@@H](CS)C(=O)NCC(=O)O)C(=O)O`, the result was inactive.

With `Cc1c(C)c2c(c(C)c1O)CCC(C)(COc1ccc(CC3SC(=O)NC3=O)cc1)O2` (stereo unspecified), the call was inactive.

As for `CCN(CCO)CCn1c(Cc2ccccc2)nc2c1c(=O)n(C)c(=O)n2C`, the outcome was inactive.

On to `Cc1cc(CC(=O)O)c(C)n1-c1ccc(Cl)cc1`, for which the outcome was inactive.

As for `COC(=O)N/N=C/c1c[n+]([O-])c2ccccc2[n+]1[O-]`, the compound was classed as inactive.

For `CC[N+](CC)(CC)CCOc1cccc(OCC[N+](CC)(CC)CC)c1OCC[N+](CC)(CC)CC`, the compound was called inactive.

Take `CC(C)c1cccc(C(C)C)c1O`: the result was inactive.

The conditions of the next assay: Ebola virus entry assay, ratio channel.
For the compound `Cc1ccc(C(C)C)cc2c(C)ccc1-2`, the result was inactive.

On to `CC(C)(C)NC[C@H](O)COc1nsnc1N1CCOCC1`, for which the result was inactive.

In the case of `COc1ccc(Cc2cnc(N)nc2N)cc1OC`, the outcome was inactive.

On to `CC1(C)O[C@@H]2C[C@H]3[C@@H]4CCC5=CC(=O)C=C[C@]5(C)[C@@H]4[C@@H](O)C[C@]3(C)[C@]2(C(=O)CO)O1`, for which the result was inactive.

As to `FC1(F)C(F)(F)C(F)(F)C2(F)C(F)(F)C(F)(F)C(F)(F)C(F)(F)C2(F)C1(F)F` (stereo unspecified), the outcome was inactive.

For `CC1CCc2c(N3CCC(O)CC3)c(F)cc3c(=O)c(C(=O)O)cn1c23` (stereo unspecified), the outcome was inactive.

For a further assay the following is noted: Ebola virus entry assay, green channel fluorescence.
On to `CN1CC[C@]23c4c5ccc(O)c4O[C@H]2[C@@H](O)CC[C@H]3[C@H]1C5`, for which the compound was classed as inactive.

For `c1ccc(CN2CCNCC2)cc1`, the compound was classed as inactive.

Turning to `Cc1ccc(C(C)C)cc2c(C)ccc1-2`, the result was inactive.

Take `CC(C)(C)NC[C@H](O)COc1nsnc1N1CCOCC1`: the result was inactive.

On to `O=C(Nc1ccc(Br)cc1)c1cc(Br)cc(Br)c1O`, for which the compound was classed as inactive.

On to `COc1cccc([C@@]2(O)CCCC[C@@H]2CN(C)C)c1`, for which the result was inactive.

With `COc1ccc2c3c1O[C@H]1[C@H](O)CC[C@H]4[C@@H](C2)N(C)CC[C@@]341`, the compound was classed as inactive.

Consider `C[N+]1(CCF)[C@@H]2CC[C@H]1CC(OC(=O)C(O)(c1ccccc1)c1ccccc1)C2` (stereo partly specified), for which the compound was called inactive.

In the case of `CCCCCCCCCC(=O)O[C@H]1CC[C@H]2[C@@H]3CCC4=CC(=O)CC[C@@H]4[C@H]3CC[C@]12C`, the call was inactive.

For `CCOP(=S)(OCC)Oc1ccc2c(C)c(Cl)c(=O)oc2c1`, the compound was classed as inactive.

As to `COc1cc(CCN)cc(OC)c1OC`, the compound was called inactive.

As for `COc1ccc(Cc2cnc(N)nc2N)cc1OC`, the compound was called inactive.

On to `CC1(C)C(C=C(Cl)Cl)C1C(=O)OC(C#N)c1cccc(Oc2ccccc2)c1` (stereo unspecified), for which the compound was called inactive.

For the compound `O=C(CCCN1CCC2(CC1)C(=O)NCN2c1ccccc1)c1ccc(F)cc1`, the compound was classed as inactive.

With `C[C@]12CCC(=O)C=C1CC[C@@H]1[C@@H]2CC[C@@]2(C)[C@H]1CC[C@]2(C)O`, the outcome was inactive.

As to `CC1(C)O[C@@H]2C[C@H]3[C@@H]4CCC5=CC(=O)C=C[C@]5(C)[C@@H]4[C@@H](O)C[C@]3(C)[C@]2(C(=O)CO)O1`, the compound was called inactive.

For the compound `FC1(F)C(F)(F)C(F)(F)C2(F)C(F)(F)C(F)(F)C(F)(F)C(F)(F)C2(F)C1(F)F` (stereo unspecified), the compound was classed as inactive.

In the case of `COP(=S)(OC)Oc1cc(Cl)c(Cl)cc1Cl`, the call was inactive.

In the case of `CC1CCc2c(N3CCC(O)CC3)c(F)cc3c(=O)c(C(=O)O)cn1c23` (stereo unspecified), the compound was called inactive.

On to `O=c1[nH]cnc2[nH]ncc12`, for which the call was inactive.

Regarding `CCN(CCO)CCn1c(Cc2ccccc2)nc2c1c(=O)n(C)c(=O)n2C`, the outcome was inactive.

With `CC[N+](CC)(CC)CCOc1cccc(OCC[N+](CC)(CC)CC)c1OCC[N+](CC)(CC)CC`, the outcome was inactive.

As to `CC(C)c1cccc(C(C)C)c1O`, the compound was called inactive.
